RBX1-CUL1 inh = blocks human RBX1-Cullin-1 di-ubiquitin formation; P62877+Q13616; in vitro K48 di-Ub FRET, acceptor:donor ratio, 45 min; inhibition, % at 10 µM; 140,000 tested, 0.6% active; in the data active means inhibition above about 25%
An asterisk follows results filed as active. Many of the other results were omitted from the sample, so hits are more common in it than they were.

SMILES | RBX1-CUL1 inh
COc1ccc(NC(=O)N=C2CN(CC(C)C)C(=O)c3ccccc32)c(OC)c1 | -7.0
Cc1cc(/C=C2\C(=O)NC(=S)N(C)C2=O)c(C)n1-c1ccccc1F | 2.4
CC(NC(=O)c1cc(-c2cn[nH]c2)nc2cc(F)ccc12)C(F)(F)F (stereo not given) | 6.8
COC(=O)/C(C#N)=C/c1c(OC)[nH]c2ccccc12 | -10.0
N#CC(CC1=Nc2ccccc2C1=O)C(N)=NC1CCCCC1 (stereo not given) | 71.0*
CC(C)C(=O)Nc1nc2ccccc2s1 | 1.1
CCc1ccc(S(=O)(=O)n2nnc3ccccc32)cc1 | 26.1*
CC(CNC1CCN(c2ccc(C(=O)NCc3ccc4c(c3)OCO4)cc2)CC1)Oc1cccnc1 (stereo not given) | -1.0
O=C(Nc1ccc(-c2nc3cc(NC(=O)c4ccc(Cl)cc4)ccc3o2)cc1)c1ccc(Cl)cc1 | -2.4
Cc1ccc(C)n1-c1cc(C(=O)O)ccc1Cl | 101.4*
Cc1ccc(/C=c2/sc3n(c2=O)C(c2ccc(C)cc2)C2=C(N=3)c3ccccc3CC2)cc1 (stereo not given) | 3.2
NC(=O)c1ccccc1OCCOc1ccccc1 | 17.8
COc1cc(OC)c(NC(=O)COc2ccccc2)cc1Cl | 3.5
O=C(O)CSc1cc(NS(=O)(=O)c2ccccc2)c2ccccc2c1O | 36.8*
O=C(c1cccc(COc2cccc3ccccc23)c1)N1CCCCCC1 | -12.2
Cn1c(=O)n(C)c2cc(S(N)(=O)=O)ccc21 | -3.8
O=C(Nc1ccc2ccccc2c1)c1ccc(C(F)(F)F)cc1 | 4.1
O=S(=O)(O)SCCN1CCc2ccccc21 | 28.0*
N#Cc1c(-c2ccccc2)c(-c2ccccc2)n(Cc2ccco2)c1NC(=O)c1cccs1 | -2.9
O=c1c2ccccc2nnn1Cc1ccccc1 | -6.5
c1ccc(-c2cc3ccc4cccc2n43)cc1 | -1.3
OC(CNC1CCCC1)COC12CC3CC(CC(C3)C1)C2 (stereo not given) | -4.0
COc1cc(C(C2C(=O)Oc3ccc(C)cc3C2=O)C2C(=O)Oc3ccc(C)cc3C2=O)cc(OC)c1OC (stereo not given) | 4.3
O=c1/c(=C\c2ccc(O)cc2)sc2n1C(c1cccs1)C1=C(N=2)c2ccccc2CC1 (stereo not given) | 9.6
Cc1c(CC(=O)N2CCNC(=O)C2)c2c(n1Cc1ccc(F)cc1)CCCC2=O | 3.1
SMILES | RBX1-CUL1 inh
CCOC(=O)C1=C(C)N=c2s/c(=C\c3cc(I)c(O)c(OC)c3)c(=O)n2C1c1ccc(OC)cc1 (stereo not given) | 46.0*
O=C(O)c1ccccc1-c1occ(C(=O)c2ccccc2)c1C(=O)O | 8.9
O=C(CN1CCc2ccccc21)NC1CCCCCC1 | -5.1
Cc1cccc(C)c1NS(=O)(=O)c1ccc2c(c1)[C@H]1C=CC[C@H]1[C@@H](c1ccc(Cl)cc1)N2 | 7.8
CCN(CC)c1ccc(/C=C2/N=C(c3ccc(OC)c(OC)c3)OC2=O)cc1 | 21.3
Cc1nc(CN(C)C(=O)CC2(c3ccccc3C)CC(=O)N(Cc3cccnc3)C2=O)cs1 (stereo not given) | 4.6
O=C(/C=C/c1ccco1)CC1(O)C(=O)N(Cc2ccccc2Cl)c2ccccc21 (stereo not given) | 5.2
CC(Oc1ccccc1)C(=O)Nc1nc2ccccc2s1 (stereo not given) | 2.9
CCO[C@H]1[C@H](NC(=O)CC)c2ccccc2C12CCN(C(=O)c1ccc(C#CC(C)(C)O)o1)CC2 | 1.1
CCCCC(=O)NC1(C(F)(F)F)C(=O)N=C2C1C(=O)NC(=O)N2c1ccc(C)c(C)c1 (stereo not given) | 14.4
COCCN1CCC(CN(Cc2cnc(SC)nc2)CC2CCCO2)CC1 (stereo not given) | 0.2
Cc1ccc(N2NC(=O)/C(=C/c3cc4c(cc3Cl)OCO4)C2=O)cc1C | 64.5*
Cc1cccc(N=C2S/C(=C\c3ccc(O)c(O)c3)C(=O)N2c2cccc(C)c2)c1 | -4.4
CCCC(C(=O)O)N1C(=O)/C(=C/c2ccc(F)cc2)SC1=S (stereo not given) | 7.4
CN(c1ccc(C(N)=O)cc1)S(C)(=O)=O | -5.0
Cc1ccc2c(c1)C(=O)C(C(c1ccc(Cl)cc1Cl)C1C(=O)Oc3ccc(C)cc3C1=O)C(=O)O2 (stereo not given) | 56.1*
CCCc1cc(C(=O)N2CCC3(CC2)c2ccccc2[C@@H](NC(=O)c2ccncc2)[C@@H]3OC)no1 | 6.3
CCCCCCCCCOc1ccc(C#CC(=O)O)cc1 | 98.8*
CCN=C1CC=C(Br)C=C(C(=O)/C=C/c2c(Cl)cccc2Cl)C1=O | 89.5*
COc1ccc(/C=C2/SC(=NCc3ccco3)NC2=O)cc1 | -8.1
O=C1CCCN1CN1CCN(c2ccccc2)CC1 | 3.7
COc1ccccc1NC(=O)C1C(C)=Nc2nnnn2C1c1ccc(C(F)(F)F)cc1 (stereo not given) | 0.9
CN(C)CC1=Nc2ccccc2C1=O | 2.7
COc1ccc(OC)c(S(=O)(=O)NC2CCCC2)c1 | 6.7
COc1cc2c(c(OC)c1)C(=O)C2 | 3.2
SMILES | RBX1-CUL1 inh
CC1=Nc2cc(C(F)(F)F)ccc2SC1C(=O)OCc1ccccc1 (stereo not given) | -1.8
O=C(CCC1(Cc2ccccc2)CCC(=O)N1)NCCc1ccccc1C(F)(F)F (stereo not given) | 10.1
CCOc1ccc(/C=C/C(=O)C2=CC(Br)=CCC(=NC)C2=O)cc1 | 8.2
CNCc1ccc(OCc2ccc(Cl)cc2Cl)cc1 | -6.1
Cc1ccc(CNC(=O)N=C2CN(CC(C)C)C(=O)c3ccccc32)cc1 | 1.7
O=C1C2C(c3ccc(F)c(Cl)c3)OC3(C(=O)c4ccccc4C3=O)C2C(=O)N1c1ccc(Br)cc1 (stereo not given) | 93.0*
O=C(Cc1ccccc1F)Nc1cccnc1 | 6.6
C=CCSC1=NC2(CC(c3ccccc3)Oc3cc(O)ccc32)CC(C)(C)N1 (stereo not given) | -15.5
